ChEMBL document CHEMBL1157539, “Thousands of chemical starting points for antimalarial lead identification” (Nature, 2010)

These compounds were tested on Plasmodium falciparum (assay: GSK_TCMDC: Inhibition of Plasmodium falciparum 3D7 in whole red blood cells, using parasite LDH activity as an index of growth. Test compounds present at 2uM).
Type: functional

SMILES | Inhibition
CN(C)CCN(C)Cc1ccc(-c2ccc(NC(=O)c3cccc(Cl)c3)cc2)cc1.O=C(O)C(F)(F)F | 94%
COc1cc(Cl)c(C)cc1-n1cc(C(=O)c2cc(Br)ccc2O)cc(C#N)c1=O | 95%
COc1cc(Nc2ncc3c(C)nc(-c4cccc(Nc5ccc(CN6CCS(=O)(=O)CC6)cc5)c4)n3n2)cc(OC)c1OC | 90%
COc1cc(C(=O)N2CCN(C(C)C)CC2)ccc1CN(C)CCCCN1CCN(c2cccc(Cl)c2Cl)CC1.Cl | 100%
O=C(O)C(F)(F)F.OCCN1CCN(Cc2ccc(-c3ccc(-c4nc5cc(F)ccc5[nH]4)cc3)cc2)CC1 | 100%
COc1ccc2ncc(F)c(CCN3CC(O)C(CNCc4ccc5c(n4)NC(=O)CS5)C3)c2c1.Cl (stereo not given) | 92%
COc1ccc(-c2ccc(NC(=O)c3cccc(Cl)c3)c(F)c2)cc1CNC(C)C.O=C(O)C(F)(F)F | 93%
O=C(Nc1ccc(Cl)cc1)c1ccc(CN2CCCN(Cc3cccc(Cl)c3)CC2)cc1.O=C(O)C(F)(F)F | 96%
Cc1ccc(Cn2ncc(N3CCNCC3)c(Cl)c2=O)cc1NC(=O)Nc1ccc(-c2ccccc2)cc1.O=C(O)C(F)(F)F | 90%
COc1cccc(CNC[C@@H](O)[C@H](Cc2ccccc2)NC(=O)c2cc3c4c(c2)c(C(C)C)cn4CCS(=O)(=O)N3C)c1.O=CO | 98%
CN(C)CCCNCc1ccc(-c2ccc(F)c(Cl)c2)o1.Cl | 93%
CCOc1cc(Cc2cnc(N)nc2N)cc(OCC)c1OCCCCC(=O)OC | 95%
CN(C)CCC1CCN(CCS(=O)(=O)c2cccc(Nc3ccc(-c4ccsc4)cn3)c2)CC1 | 97%
O=C(/C=C/c1ccc(Cl)c(Cl)c1)NCCCCCN1CCC(NC(=O)Nc2cc(Cl)nc(Cl)c2)CC1 | 100%
CCn1c(-c2nonc2N)nc2c(-c3cccc(Cl)c3)ncc(OCCCNCCc3c[nH]cn3)c21.O=C(O)C(F)(F)F | 100%
O=C(N[C@@H](CC1CCCCC1)C(=O)NCCc1ccc(Cl)c(Cl)c1)c1ccc(O)c(-c2ccc(Cl)c(Cl)c2)c1 | 100%
CC(C)(C)c1cc2cc(Nc3ccnc4cc(-c5nccs5)ccc34)ccc2[nH]1.Cl | 100%
O=C(NCC1CCC(C(=O)NCCc2ccc(Cl)c(Cl)c2)CC1)c1ccc(O)c(-c2ccc(Cl)c(Cl)c2)c1 (stereo not given) | 94%
COc1cccc(-c2cnc(N)c(-c3nc4cc(Cl)c(F)cc4[nH]3)c2)c1 | 100%
Cl.OCCNc1nc(Nc2ccc(F)cc2)nc2ccccc12 | 94%
Cc1cc(Nc2ccnc(-c3ccc(Cl)cc3)n2)ccn1 | 94%
CC1CN(c2cnn(C/C=C/c3ccc(NC(=O)c4ccc([N+](=O)[O-])cc4)cc3)c(=O)c2Cl)CC(C)N1.O=C(O)C(F)(F)F (stereo not given) | 96%
O=S(=O)(c1cccc2cccnc12)N1CCN(C2CCCCC2)CC1 | 96%
COc1cc(NC(=O)CCCCCCCN2CCN(C)CC2)c2ncccc2c1 | 95%
O=C1C[C@@H]([S+]([O-])Cc2nccs2)N1CCOCCCCCCc1ccc(Cl)cc1 (stereo not given in full) | 91%

These compounds were tested on Plasmodium falciparum (assay: GSK_TCMDC: Inhibition of Plasmodium falciparum Dd2 in whole red blood cells, using parasite LDH activity as an index of growth. Test compounds present at 2uM).
Type: functional

SMILES | Inhibition
O=C(Nc1ccc(-c2ccccc2)c(OCCN2CCNCC2)c1)c1ccc(-c2ccc(Cl)cc2)cc1 | 31%
CN1CCN(c2ccc(Nc3c(C(N)=O)cnc4cc(-c5ccoc5)ccc34)cc2C(F)(F)F)CC1.Cl | 97%
Cc1cc(=NN=Cc2ccccc2)c2cc(C(F)(F)F)ccc2[nH]1 | 97%
COc1cc(Cc2cnc(N)nc2N)ccc1OCc1ccc(-c2ccccc2C#N)cc1 | 3%
CC1CC(C)CN(CC(O)CNC(=O)Nc2ccc(Br)cc2)C1.O=C(O)C(F)(F)F (stereo not given) | 44%
CC(=O)Nc1ccc(CN2CCN(C(c3ccc(F)cc3)c3ccc(F)cc3)CC2)cc1 | 79%
CCCCNc1c(C(=O)OCC)c(C)nc2c1[nH]c1ccccc12 | 58%
CC[C@@H]([C@@H](CC(C)C)C(=O)N[C@@H](CCCCNC(=O)OCc1ccccc1)C(=O)Nc1ccccn1)N(O)C=O | 99%
FC(F)(F)c1cccc(CNCCCCCNCc2ccc(Cl)cc2)c1 | 15%
COc1ccc(CN(C)CCCc2ccc(NC(=O)c3cccc4c(=O)c5cccc(F)c5[nH]c34)cc2)cc1OC | 94%
CC(C)C(=O)NC(c1ccc(Cl)cc1)c1ccc2cccnc2c1O (stereo not given) | 70%
CC(=O)c1c(Nc2c(C)cc(C)cc2C)oc(C)cc1=O | 83%
COc1ccccc1CNC(=O)c1ccc(N2CCN(c3ccncc3)CC2)cn1.O=C(O)C(F)(F)F | 17%
Nc1c(Cl)cc(C(O)CNCCCCCOCCc2ccc3occc3c2)cc1Cl (stereo not given) | 74%
COc1ccc(Cn2c(N3CCN(S(=O)(=O)c4ccc(OC)cc4)CC3)nc3c2c(=O)n(CC2CC2)c(=O)n3CC2CC2)cc1 | 39%
CN(C)CCN(C)Cc1ccc(-c2ccc(NC(=O)c3cccc(Cl)c3)cc2)cc1.O=C(O)C(F)(F)F | 54%
COc1cc(Cl)c(C)cc1-n1cc(C(=O)c2cc(Br)ccc2O)cc(C#N)c1=O | 35%
COc1cc(Nc2ncc3c(C)nc(-c4cccc(Nc5ccc(CN6CCS(=O)(=O)CC6)cc5)c4)n3n2)cc(OC)c1OC | 79%
COc1cc(C(=O)N2CCN(C(C)C)CC2)ccc1CN(C)CCCCN1CCN(c2cccc(Cl)c2Cl)CC1.Cl | 98%
O=C(O)C(F)(F)F.OCCN1CCN(Cc2ccc(-c3ccc(-c4nc5cc(F)ccc5[nH]4)cc3)cc2)CC1 | 99%

SMILES | Inhibition
COc1ccc2ncc(F)c(CCN3CC(O)C(CNCc4ccc5c(n4)NC(=O)CS5)C3)c2c1.Cl (stereo not given) | 34%
COc1ccc(-c2ccc(NC(=O)c3cccc(Cl)c3)c(F)c2)cc1CNC(C)C.O=C(O)C(F)(F)F | 14%
O=C(Nc1ccc(Cl)cc1)c1ccc(CN2CCCN(Cc3cccc(Cl)c3)CC2)cc1.O=C(O)C(F)(F)F | 15%
Cc1ccc(Cn2ncc(N3CCNCC3)c(Cl)c2=O)cc1NC(=O)Nc1ccc(-c2ccccc2)cc1.O=C(O)C(F)(F)F | 30%
COc1cccc(CNC[C@@H](O)[C@H](Cc2ccccc2)NC(=O)c2cc3c4c(c2)c(C(C)C)cn4CCS(=O)(=O)N3C)c1.O=CO | 98%
CN(C)CCCNCc1ccc(-c2ccc(F)c(Cl)c2)o1.Cl | 69%
CCOc1cc(Cc2cnc(N)nc2N)cc(OCC)c1OCCCCC(=O)OC | 0%
CN(C)CCC1CCN(CCS(=O)(=O)c2cccc(Nc3ccc(-c4ccsc4)cn3)c2)CC1 | 6%
O=C(/C=C/c1ccc(Cl)c(Cl)c1)NCCCCCN1CCC(NC(=O)Nc2cc(Cl)nc(Cl)c2)CC1 | 2%
CCn1c(-c2nonc2N)nc2c(-c3cccc(Cl)c3)ncc(OCCCNCCc3c[nH]cn3)c21.O=C(O)C(F)(F)F | 98%
O=C(N[C@@H](CC1CCCCC1)C(=O)NCCc1ccc(Cl)c(Cl)c1)c1ccc(O)c(-c2ccc(Cl)c(Cl)c2)c1 | 99%
CC(C)(C)c1cc2cc(Nc3ccnc4cc(-c5nccs5)ccc34)ccc2[nH]1.Cl | 97%
O=C(NCC1CCC(C(=O)NCCc2ccc(Cl)c(Cl)c2)CC1)c1ccc(O)c(-c2ccc(Cl)c(Cl)c2)c1 (stereo not given) | 12%
COc1cccc(-c2cnc(N)c(-c3nc4cc(Cl)c(F)cc4[nH]3)c2)c1 | 26%
Cl.OCCNc1nc(Nc2ccc(F)cc2)nc2ccccc12 | 73%
Cc1cc(Nc2ccnc(-c3ccc(Cl)cc3)n2)ccn1 | 23%
CC1CN(c2cnn(C/C=C/c3ccc(NC(=O)c4ccc([N+](=O)[O-])cc4)cc3)c(=O)c2Cl)CC(C)N1.O=C(O)C(F)(F)F (stereo not given) | 38%
O=S(=O)(c1cccc2cccnc12)N1CCN(C2CCCCC2)CC1 | 10%
COc1cc(NC(=O)CCCCCCCN2CCN(C)CC2)c2ncccc2c1 | 83%
O=C1C[C@@H]([S+]([O-])Cc2nccs2)N1CCOCCCCCCc1ccc(Cl)cc1 (stereo not given in full) | 0%
